# Test results: the supplement of paper PMC6555819
# Experiments:
# Experiment in all cases: PBM binding z-score (relative to random genomic background probes); higher = stronger binding; sequences stand for … in GC…GCGATTGACAGCGTAGAATGAAGG
# [1] = system: FXR:RXRa (NR concentration 270 nM, RXRa partner concentration 90 nM)
# In short: (§1)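 Ligand-free nuclear receptor dimers were bound for 1 h to custom Agilent 4×180K protein-binding microarrays. Detection used antibodies against each partner (one per run). Binding z-scores rest on regression-normalized fluorescence, with random background probes as the reference.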
# [2] = system: LXRa:RXRa (NR concentration 270 nM, RXRa partner concentration 90 nM)
# In short: as §1
# [3] = system: LXRa homodimer (NR concentration 270 nM)
# In short: as §1
# [4] = system: LXRb:RXRa (NR concentration 270 nM, RXRa partner concentration 90 nM)
# In short: as §1
# [5] = system: LXRb homodimer (NR concentration 270 nM)
# In short: as §1
# [6] = system: PPARa:RXRa (NR concentration 270 nM, RXRa partner concentration 90 nM)
# In short: as §1
# [7] = system: PPARg:RXRa (NR concentration 180 nM, RXRa partner concentration 90 nM)
# In short: as §1
# [8] = system: PPARg:RXRa 270nM:90nM, anti-RXR (NR concentration 270 nM, RXRa partner concentration 90 nM)
# In short: as §1
# [9] = system: PPARg:RXRa 30nM:10nM, anti-RXR (NR concentration 30 nM, RXRa partner concentration 10 nM)
# In short: as §1
# [10] = system: PPARg:RXRa 90nM:30nM, anti-RXR (NR concentration 90 nM, RXRa partner concentration 30 nM)
# In short: as §1
Sequence,PBM binding z-score [1],PBM binding z-score [2],PBM binding z-score [3],PBM binding z-score [4],PBM binding z-score [5],PBM binding z-score [6],PBM binding z-score [7],PBM binding z-score [8],PBM binding z-score [9],PBM binding z-score [10]
TCTCGTAGGACACGAAAGGTCAGAGCTCGACATC,3.08,3.85,2.58,3.39,0.134,3.58,1.24,2.98,2.7,2.81
TCTATTAGTTGATTAGGGCACCCGAAACAGCGGA,0.613,0.698,0.336,0.367,0.572,0.646,0.343,1.83,3.73,2.91
CAAATTAGGTCACGAAAGGTCAAAGTCGAATGAC,7.62,8.19,7.52,7.45,3.07,6.87,10.1,8.6,6.67,8.69
CAGCCTAGGTCAGTGCCAGTATAGGAGGAACGTT,0.914,0.456,-0.00279,0.349,-0.648,1.17,0.469,0.475,-0.196,0.0661
GCTTACGGGTCGAAGGTTATAGCATGAATAGAAT,2.01,2,-0.187,2.51,-0.371,4.36,6.66,6.7,4.94,6.88
CGTCCAACGTCAAAGGTCAGTGAAGAGATGACGG,2.97,3.2,0.576,2.94,0.0829,4.04,3.28,4.92,2.64,4.72
TCGAGCAGGTTAGTCGGGGCATTCAGCCAACATA,-0.0429,-0.284,-0.517,0.593,-0.865,0.572,-0.408,-0.00465,0.101,0.383
TCTCGGAGGACACGAAGTTCAGAGCTTTCCAGAG,0.621,0.0816,-0.00666,0.0852,-0.97,0.472,-0.146,1.2,2.18,1.76
ATCTCTAGGTAACCAAGTTCAGTGCATGCCGAAC,0.755,1.14,0.876,0.833,0.777,1.38,0.901,0.936,0.401,0.474
GCTTACGGGTCAAAGGTTATACCATGAATAGAAT,7.48,5.87,0.778,5.87,0.759,7.21,11.2,9.29,9.29,10.3
TGTAGTTGGTCACGGAGGTCACACACGACGGGTA,3.41,3.44,2.52,3.09,0.847,3.87,3.72,3.52,1.51,2.93
TCATATAGGAAAACAGGTGAAAGTCCGTAAGTTA,1.22,1.13,0.235,1.11,-0.323,1.44,1.13,2.8,4.43,3.77
ACTCGAAGGACAAAGGTCAGAGCTACGCCAGTGA,4.03,3.98,1.41,3.57,0.35,4.95,6.73,6.23,5.02,6.39
TCTATTAGTTGGAGGGCAACCGACGAGTCCGTTT,0.6,1.06,0.645,0.855,0.753,0.93,-0.158,1.88,3.25,2.33
ACTAGCAGGCCGAGTTTGGGTCACTCAAACAAAG,-0.115,-0.146,-0.389,0.653,-0.928,1.21,-0.2,-0.103,-0.644,-0.461
TCTTGGAGATCAGCAGGTTAAGAAAGCTGGCCAA,0.173,-0.0127,-0.38,0.0269,-0.539,0.752,-0.546,0.883,2.2,1.52
ATCTCTAGGTAAAGATAGTCCAGTGAATGCAAAT,0.226,0.368,-0.00685,-0.0224,0.398,-0.051,0.458,0.219,0.157,0.0539
TCATTTAGGTAAAGGTGAAAGTCGAACGATATGA,1.18,1.46,-0.167,1.52,0.32,3.21,3.2,4.48,4.39,4.9
CGTCCAAGGTCAGAGAGGTCAGTGGATGCCGAGT,6.14,5.17,3.43,4.38,0.285,4.94,3.46,4.26,1.09,2.58
CGTCCAAGGTCATAGGAGGTCAGTGTAGACAGAT,7.58,7.26,4.98,6.27,1.28,5.83,5.64,5.77,2.31,4.68
TCTAACAGGCCAGAGGGTCACTCAAGAGGTACGG,1.24,1.31,-0.315,1.47,-0.439,2.54,1.41,2.62,3.2,2.71
GCTCGTAGGACAAGGTCAGAGCTTTGTCCGTAGA,1.45,1.74,-0.722,1.25,-0.639,2.44,0.258,1.16,-0.473,0.455
ACTTCCGGGTCAACGAGGTTATAGCACGCGTATA,6.37,4.46,0.851,4.24,1.38,5.23,6.06,5.53,2.51,4.51
CGTCAAAGTTCAACTAAGGCAACGTAAAGCACGC,6.41,6.09,3.57,3.9,1.79,4.93,4.8,5.53,1.96,4.18

Sequence,PBM binding z-score [1],PBM binding z-score [2],PBM binding z-score [3],PBM binding z-score [4],PBM binding z-score [5],PBM binding z-score [6],PBM binding z-score [7],PBM binding z-score [8],PBM binding z-score [9],PBM binding z-score [10]
GCTTACGGGTCAAAGGTTATAGAATGAATAGAAT,7.46,6.03,0.9,5.71,0.667,7,11.4,9.46,10.1,10.7
GTACCAAGGTGAATAGGTCGTCGATGAGTAGGCG,0.785,0.833,-0.158,0.527,-0.663,2.45,1.5,1.81,0.196,1.18
TCTTGTAGATCAAGCATGTTAAGAAAGCCTGAGT,0.693,0.403,-0.106,0.334,-0.513,0.796,-0.182,1.46,2.56,2.01
TAGCCTAGGTCAGATCGGGCCAGTATGCGCTATA,2.71,1.19,-0.503,0.727,-0.424,1.73,0.328,0.593,-0.423,0.0994
CCTACTGGGCCATCAGCTCATTGATATCAACGTT,-0.649,-0.431,-0.409,-0.655,-0.446,-0.141,0.457,0.344,-0.273,0.098
CCAGACTGGTGAGAAGGTAACTCAGCCTCGATTA,-0.309,-0.491,-0.22,-0.472,-0.739,-0.19,0.0437,-0.117,-0.431,-0.102
AGAATGAGGTTATTAAGATCAGCGAATTGCGGTC,1.3,1.23,0.0436,1.11,-0.0862,2.49,1.47,1.85,0.288,1.29
CCGACTGGGGCTTAAGGTTACCATAAGCCAGCCC,0.202,1.84,-0.512,0.703,-1.22,0.992,0.91,1.99,-0.108,1.29
CAAACTAGGTCATCGGAAGGTCAAAGTCCGCATG,6.11,5.83,5.44,4.82,1.45,6.01,8.72,7.35,5.14,7.04
ACTAGCTGGCCAAGTTTGGGTCACTCAAACAAAG,-0.286,-0.318,-0.768,0.339,-0.865,1.03,-0.347,0.0249,-0.62,-0.218
ACTATTAGTTGAAACGAGGGCAACCGATAGGTTG,1.41,0.609,0.126,0.482,0.184,1.14,0.901,0.84,0.292,0.528
CCTACTCGGCCACGAAAGGTCATTGATTCAGTGA,3.82,5.15,5.64,4.28,0.938,4.36,1.93,3.43,1.33,2.24
TCTATTAGTTGATTAGGTCAACCGAAACAGCGGA,1.7,2,1.49,2.02,1.35,2.94,1.16,3.19,3.91,3.59
ACTAGTTGGTCAGCTGAGGTCACCCACAATTCGG,3.88,3.1,2.1,3.2,0.552,3.63,1.42,2.6,0.58,2.01
CGTCAAAGTTCAACTAAGCTAACGTAAAGCACGC,6.6,6.23,4.14,4.26,2.57,5.08,4.95,5.46,1.83,4.48
CTCGAAAGGTCGTGCTCAGGAGAGTATACCAAAC,4.89,3.56,0.247,3.12,0.29,4.7,2.62,3.59,1.02,2.48
CGTCCAAGGTCAAGTTCAGTGAAAGAGACTCGAA,8.18,5.89,2.13,4.76,2.42,5.94,5.62,5.92,2.3,4.88
CGTCCAAGGTCAATGCTAGGTCAGTAAAAGCATT,6.68,5.2,2.38,4.32,0.868,5.23,4.37,4.46,1.9,3.08
AGTCAAAGTTCAGGAGGAGGTAACGTAAAGCACG,4.22,3.87,1.6,2.24,0.773,3.67,5.03,5.22,2.38,3.98
TAGCGTAGGTCATTGGGCCAGTATAGTACGCATC,4.93,3.92,0.617,2.84,0.375,4.15,3.75,3.91,1.25,2.52
TCTTGTAGATCGAGCAGGTTAAGAAAGCCTGAGT,-0.145,0.0215,-0.393,0.284,-0.755,0.628,-0.657,1.17,2.46,1.69
TCTTGTAGATCAAAGGTTAAGGAAGCCGAAGCCT,1.76,1.94,0.12,1.9,-0.272,4.8,7.91,7.99,7.63,8.41
CCAGACAGGTGAAAGGCAACTCAGTCTGGTACGC,-0.102,0.0112,-0.327,0.0509,-0.597,1.7,2.49,3.2,1.12,2.8
TCTTGTAGACCAAAGGTTAAGAAAGCCGAAGCCT,1.29,1.9,-0.151,1.82,-0.338,4.78,8.36,8.52,8.06,9.8
